Among the data in PMC8384837, “Expanding the binding specificity for RNA recognition by a PUF domain” are binding signal values, retold here.

Holding throughout (test): yeast three-hybrid, YBZ-1, SC-Leu-His + 0.5 mM 3-AT, 4 days
Common to all, as to settings: tags: N-Gal4 AD-HA kept; label: inside an RPR1-promoter hybrid RNA with tandem MS2 sites; ssRNA

Experiment [1] deals with PUM1 PUF domain R5-RAK (Homo sapiens, UniProt Q14671 828-1176, C1007R;R1008A;Q1011K). In a few lines:
(§1)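 The interaction score is the log change in variant frequency from input to selection. Scores were computed in log2 with a pseudocount of 1 for absent variants, using Illumina sequencing of PCR-amplified repeat regions. The input came from four days on SC-Leu and the selection from four days on SC-Leu-His + 0.5 mM 3-AT. The cells were strain YBZ-1 (LexA–MS2 coat fusion, HIS3 reporter) co-expressing Pumilio-1 PUF domain libraries and matching RNA elements from a centromeric plasmid.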

Experiment [2] has as its target PUM1 PUF domain R4-NRV (Homo sapiens, UniProt Q14671 828-1176, H972R;Q975V). Put shortly: as §1
In experiment [3] the target is PUM1 PUF domain R4-WGR (Homo sapiens, UniProt Q14671 828-1176, N971W;H972G;Q975R). In a few lines:
as §1

For experiment [4], the target named is PUM1 PUF domain R3-FCS (Homo sapiens, UniProt Q14671 828-1176, C935F;R936C;Q939S). Put shortly:
as §1

Experiment [5] deals with PUM1 PUF domain R3-SRL (Homo sapiens, UniProt Q14671 828-1176, C935S;Q939L). In a few lines: as §1
Experiment [6] addresses PUM1 PUF domain R1-QVR (Homo sapiens, UniProt Q14671 828-1176, S863Q;R864V;Q867R). In a few lines:
as §1

For experiment [7], the target named is PUM1 PUF domain R1-NKR (Homo sapiens, UniProt Q14671 828-1176, S863N;R864K;Q867R). Put shortly: as §1
Experiment [8] deals with PUM1 PUF domain R5-RND (Homo sapiens, UniProt Q14671 828-1176, C1007R;R1008N;Q1011D). Put shortly:
as §1

For experiment [9], the target named is T1, PUM1 PUF domain R6-VYL (Homo sapiens, UniProt Q14671 828-1176, N1043V;Q1047L).
T1 sequence: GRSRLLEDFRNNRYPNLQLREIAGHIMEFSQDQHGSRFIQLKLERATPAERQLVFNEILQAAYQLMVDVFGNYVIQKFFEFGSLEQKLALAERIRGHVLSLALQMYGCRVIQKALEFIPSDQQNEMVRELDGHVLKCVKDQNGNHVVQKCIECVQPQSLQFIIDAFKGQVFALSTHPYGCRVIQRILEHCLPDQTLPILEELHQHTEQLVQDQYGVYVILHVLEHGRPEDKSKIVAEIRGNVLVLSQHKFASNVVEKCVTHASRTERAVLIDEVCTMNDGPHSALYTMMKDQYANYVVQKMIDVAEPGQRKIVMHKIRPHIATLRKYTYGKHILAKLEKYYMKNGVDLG
Put shortly:
as §1

Experiment [10] addresses PUM1 PUF domain R3-CFD (Homo sapiens, UniProt Q14671 828-1176, R936F;Q939D). In a few lines:
as §1

For “GGCUAGAACUAGUGGAUCCCCCGGCGCCCGGCGGCUCGAGCCCGGGUAAGUGUUAAUAGUCUGCAUGCCGCCGGGCGCCAUGCCUGCAGGUCGACUCUAGAAAACAUG”, the binding signal in experiment [1] was 3.4 log2 enrichment (interaction score).
For “GGCUAGAACUAGUGGAUCCCCCGGCGCCCGGCGGCUCGAGCCCGGGUAAGUGUAUAUAGUCUGCAUGCCGCCGGGCGCCAUGCCUGCAGGUCGACUCUAGAAAACAUG”, the binding signal was 2.52 log2 enrichment (interaction score) in experiment [2] and 3.49 log2 enrichment (interaction score) in experiment [3].
As for “GGCUAGAACUAGUGGAUCCCCCGGCGCCCGGCGGCUCGAGCCCGGGUAAGUGUAAGUAGUCUGCAUGCCGCCGGGCGCCAUGCCUGCAGGUCGACUCUAGAAAACAUG”, in experiment [4], the binding signal is 5.25 log2 enrichment (interaction score).
On to “GGCUAGAACUAGUGGAUCCCCCGGCGCCCGGCGGCUCGAGCCCGGGUAAGUGUAAUUAGUCUGCAUGCCGCCGGGCGCCAUGCCUGCAGGUCGACUCUAGAAAACAUG”, for which, in experiment [5], the binding signal is 1.51 log2 enrichment (interaction score).
For “GGCUAGAACUAGUGGAUCCCCCGGCGCCCGGCGGCUCGAGCCCGGGUAAGUGUAAAUCGUCUGCAUGCCGCCGGGCGCCAUGCCUGCAGGUCGACUCUAGAAAACAUG”, the binding signal was 3.01 log2 enrichment (interaction score) in experiment [6] and 3.94 log2 enrichment (interaction score) in experiment [7].
Regarding “GGCUAGAACUAGUGGAUCCCCCGGCGCCCGGCGGCUCGAGCCCGGGUAAGUGUAAAUUGUCUGCAUGCCGCCGGGCGCCAUGCCUGCAGGUCGACUCUAGAAAACAUG”, the binding signal in experiment [6] was 1.47 log2 enrichment (interaction score).
In the case of “GGCUAGAACUAGUGGAUCCCCCGGCGCCCGGCGGCUCGAGCCCGGGUAAGUGUAAAUGGUCUGCAUGCCGCCGGGCGCCAUGCCUGCAGGUCGACUCUAGAAAACAUG”, in experiment [7], the binding signal is 1.8 log2 enrichment (interaction score).
On to “GGCUAGAACUAGUGGAUCCCCCGGCGCCCGGCGGCUCGAGCCCGGGUAAGUGUACAUAGUCUGCAUGCCGCCGGGCGCCAUGCCUGCAGGUCGACUCUAGAAAACAUG”, for which the binding signal is 1.97 log2 enrichment (interaction score) in experiment [2] and 3.78 log2 enrichment (interaction score) in experiment [3].
For “GGCUAGAACUAGUGGAUCCCCCGGCGCCCGGCGGCUCGAGCCCGGGUAAGUGUCAAUAGUCUGCAUGCCGCCGGGCGCCAUGCCUGCAGGUCGACUCUAGAAAACAUG”, the binding signal in experiment [8] was 5.27 log2 enrichment (interaction score); in [1] it was 3.03 log2 enrichment (interaction score).
For the sequence “GGCUAGAACUAGUGGAUCCCCCGGCGCCCGGCGGCUCGAGCCCGGGUAAGUGAAAAUAGUCUGCAUGCCGCCGGGCGCCAUGCCUGCAGGUCGACUCUAGAAAACAUG”, the binding signal in experiment [9] is 6.07 log2 enrichment (interaction score).
“GGCUAGAACUAGUGGAUCCCCCGGCGCCCGGCGGCUCGAGCCCGGGUAAGUGUAAAUAGUCUGCAUGCCGCCGGGCGCCAUGCCUGCAGGUCGACUCUAGAAAACAUG”: the binding signal in [2] is 1.46 log2 enrichment (interaction score); in experiment [8], 0.31 log2 enrichment (interaction score); in [5] it was 3.65 log2 enrichment (interaction score); in [3] it was 0.32 log2 enrichment (interaction score); in experiment [9] it was 0.58 log2 enrichment (interaction score); in experiment [10], 3.85 log2 enrichment (interaction score).
